According to PubChem BioAssay AID1159580 (chemical genetic matrix, 2015):
Where “and” joins values, the source holds several entries; their conditions need not be identical. Identical values can stand only once. About 2,000 (36%) of roughly 5,500 compounds were called active. Another 18% or so got no clear call; they are omitted. No stated cut-off is given here; in the data, active means normalized growth mostly below about 0.91 (no sharp cut-off); inconclusive means no clear call, values can overlap the other calls; inactive means mostly above about 0.92. The list shows a part of the results.

Assay: chemical genetic growth profiling, strain panel (AID 1159580);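 further: tested at 20 µM; growth read once vehicle control cultures reached saturation at 30 °C; 1 = growth at the plate median or of vehicle wells; lower values mean less growth of the strain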
Settings: S. cerevisiae deletion strains, growth OD

Measured: normalized growth

CCC(C)C(=O)O[C@@H]1C[C@@]2(C)[C@H](c3ccoc3)OC(=O)CC23OC2(C)OC34[C@H](OC(=O)C(C)C)[C@@]3(O)[C@@H](OC(=O)C5(C)OC5C)[C@@]5(C)C[C@]3(O)[C@@](C)([C@H]5CC(=O)OC)C14O2 (stereo partly specified)
inactive: locus YAL021C, strain ccr4, active compounds read low 1.03 | locus YAL026C, strain drs2, active compounds read low 0.981 | locus YAL030W, strain snc1, active compounds read low 0.996 | locus YBL061C, strain skt5, active compounds read low 1 | locus YBR009C, strain hhf1, active compounds read low 1.02 | locus YBR021W, strain FUR4, active compounds read low 1.07 | locus YBR023C, strain chs3, active compounds read low 1 | locus YBR171W, strain sec66, active compounds read low 0.988 | locus YBR229C, strain ROT2, active compounds read low 1.01 | locus YBR231C, strain swc5, active compounds read low 0.996 | locus YBR279W, strain paf1, active compounds read low 0.995 | locus YCL011C, strain gbp2, active compounds read low 1 | locus YCL016C, strain dcc1, active compounds read low 1.01 | locus YCL029C, strain bik1, active compounds read low 0.994 | locus YCL061C, strain MRC1, active compounds read low 1 | locus YCL069W, strain vba3, active compounds read low 0.995 | locus YCR088W, strain abp1, active compounds read low 0.999 | locus YDL005C, strain med2, active compounds read low 1.02 | locus YDL035C, strain GPR1, active compounds read low 0.974 | locus YDL040C, strain nat1, active compounds read low 0.996 | locus YDL074C, strain BRE1, active compounds read low 1.01 | locus YDL101C, strain DUN1, active compounds read low 1.03 | locus YDL185W, strain tfp1, active compounds read low 1.01 | locus YDL192W, strain arf1, active compounds read low 0.987 | locus YDR001C, strain nth1, active compounds read low 0.999 | locus YDR069C, strain doa4, active compounds read low 0.991 | locus YDR101C, strain arx1, active compounds read low 0.977 | locus YDR150W, strain NUM1, active compounds read low 1 | locus YDR159W, strain sac3, active compounds read low 0.981 | locus YDR162C, strain NBP2, active compounds read low 0.993 | locus YDR195W, strain ref2 1.03 | locus YDR297W, strain sur2, active compounds read low 0.992 | locus YDR318W, strain mcm21, active compounds read low 1.01 | locus YDR334W, strain swr1, active compounds read low 1 | locus YDR335W, strain msn5, active compounds read low 0.997 | locus YDR388W, active compounds read low 1.01 | locus YDR392W, strain spt3, active compounds read low 0.998 | locus YDR502C, strain sam2, active compounds read low 1.03 | locus YEL003W, strain gim4, active compounds read low 1 | locus YEL037C, strain rad23, active compounds read low 1.01 | locus YEL061C, strain CIN8 (second series), active compounds read low 1 | locus YEL061C, strain CIN8, active compounds read low 1 | locus YER015W, strain faa2, active compounds read low 1.01 | locus YER016W, strain bim1, active compounds read low 1 | locus YER110C, active compounds read low 1.02 | locus YER111C, strain swi4, active compounds read low 0.99 | locus YER155C, strain BEM2 (second series), active compounds read low 1.02 | locus YER155C, strain BEM2, active compounds read low 1.01 | locus YER167W, strain BCK2, active compounds read low 0.995 | locus YFR010W, strain ubp6, active compounds read low 1.01 | locus YGL078C, strain dbp3, active compounds read low 1.03 | locus YGL086W, strain mad1, active compounds read low 1.02 | locus YGL167C, strain pmr1, active compounds read low 0.993 | locus YGL173C, strain kem1, active compounds read low 0.977 | locus YGL227W, strain vid30, active compounds read low 0.992 | locus YGL240W, strain doc1, active compounds read low 1 | locus YGL248W, strain PDE1, active compounds read low 1.03 | locus YGL253W, strain hxk2, active compounds read low 0.986 | locus YGR135W, strain pre9, active compounds read low 1.06 | locus YGR252W, strain gcn5, active compounds read low 1.15 | locus YHR013C, strain ard1, active compounds read low 1.01 | locus YHR027C, strain rpn1, active compounds read low 0.996 | locus YHR030C, strain SLT2, active compounds read low 1.05 | locus YHR079C, strain IRE1 (second series), active compounds read low 1 | locus YHR079C, strain IRE1, active compounds read low 1.04 | locus YHR094C, strain hxt1, active compounds read low 1.01 | locus YHR129C, strain ARP1, active compounds read low 1.02 | locus YHR142W, strain chs7, active compounds read low 0.994 | locus YHR200W, strain rpn10, active compounds read low 1.03 | locus YIL066C, strain RNR3, active compounds read low 0.982 | locus YIL073C, strain SPO22, active compounds read low 1 | locus YIL125W, strain kgd1, active compounds read low 1 | locus YIR030C, strain dcg1, active compounds read low 1 | locus YJL092W, strain hpr5, active compounds read low 1.01 | locus YJL095W, strain BCK1 (second series), active compounds read low 1.02 | locus YJL095W, strain BCK1, active compounds read low 1.06 and 1.02 | locus YJL115W, strain asf1, active compounds read low 1.01 | locus YJL129C, strain trk1, active compounds read low 0.98 | locus YJL134W, strain LCB3, active compounds read low 1 | locus YJL154C, strain vps35, active compounds read low 0.993 | locus YJL164C, strain tpk1, active compounds read low 0.996 | locus YJL166W, strain qcr8, active compounds read low 0.989 | locus YJL168C, strain set2, active compounds read low 1.01 | locus YJL187C, strain SWE1 (second series), active compounds read low 1.04 | locus YJL187C, strain SWE1, active compounds read low 1
active: locus YDR137W, strain rgp1, active compounds read low 0.651
